Screening results from PubChem.
Shown are actives, neighbours in structure and some others; about 2% of the full set was active somewhere.
LEDGF integ inh: blockers of LEDGF/p75-dependent integrase strand transfer – biochemical, TR-FRET, high throughput, primary screen; HIV-1 integrase (with human LEDGF/p75); hit rate 0.64% among 370,000; inhibition, % at 3.7 µM; TR-FRET IN-LEDGF/p75 DNA integration, Eu/Cy5;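 active = inhibition above the screen-wide mean plus 3 SD, cut at about 13% in these data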;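 also: signal is the Cy5 over europium emission ratio at 671 and 618 nm; 0% = plate median of compound wells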
TCR-CD3 inh: inhibitors of human TCR-CD3 interaction, primary screen, biochemical, fluorescence, TAMRA-labeled TCR probe | hit rate 0.37% among 360,000 | AID 651800, 2012 | inhibition, % at 9.4 µM | T-cell receptor (TCR); in the data active = inhibition above about 19%;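 also: recombinant mutant TCR 2C K166C tagged with TAMRA read by polarization; 0% = receptor in buffer alone and 100% = receptor with positive control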
MBD2 inh: inhibitors of MBD2 binding to methylated DNA, primary screen, biochemical, TR-FRET, DNA-binding domain, human; Methyl-CpG-binding domain protein 2 (Homo sapiens), Q9UBB5; MBD2 binding to methylated oligonucleotide; inhibition, % at 4.4 µM; hit rate 0.31% among 370,000; AID 686964, 2013; in the data active = inhibition above about 13%
UHRF1 MBD2 ctr: UHRF1 methylated DNA binding inhibitors, primary screen, counter-screen for MBD2 inhibitor project, biochemical, TR-FRET, human UHRF1, single concentration; UHRF1 binding to methylated oligo; E3 ubiquitin-protein ligase UHRF1 (Homo sapiens), Q96T88; inhibition, % at 4.4 µM; hit rate 0.75% among 370,000; in the data active = inhibition above about 21%;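 also: UHRF1 SRA domain binding a hemimethylated CpG hairpin DNA probe; 0% = median of test compound wells and 100% = reference inhibitor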
Target sequence (Q96T88 whole entry, looked up, the tested form may be a part): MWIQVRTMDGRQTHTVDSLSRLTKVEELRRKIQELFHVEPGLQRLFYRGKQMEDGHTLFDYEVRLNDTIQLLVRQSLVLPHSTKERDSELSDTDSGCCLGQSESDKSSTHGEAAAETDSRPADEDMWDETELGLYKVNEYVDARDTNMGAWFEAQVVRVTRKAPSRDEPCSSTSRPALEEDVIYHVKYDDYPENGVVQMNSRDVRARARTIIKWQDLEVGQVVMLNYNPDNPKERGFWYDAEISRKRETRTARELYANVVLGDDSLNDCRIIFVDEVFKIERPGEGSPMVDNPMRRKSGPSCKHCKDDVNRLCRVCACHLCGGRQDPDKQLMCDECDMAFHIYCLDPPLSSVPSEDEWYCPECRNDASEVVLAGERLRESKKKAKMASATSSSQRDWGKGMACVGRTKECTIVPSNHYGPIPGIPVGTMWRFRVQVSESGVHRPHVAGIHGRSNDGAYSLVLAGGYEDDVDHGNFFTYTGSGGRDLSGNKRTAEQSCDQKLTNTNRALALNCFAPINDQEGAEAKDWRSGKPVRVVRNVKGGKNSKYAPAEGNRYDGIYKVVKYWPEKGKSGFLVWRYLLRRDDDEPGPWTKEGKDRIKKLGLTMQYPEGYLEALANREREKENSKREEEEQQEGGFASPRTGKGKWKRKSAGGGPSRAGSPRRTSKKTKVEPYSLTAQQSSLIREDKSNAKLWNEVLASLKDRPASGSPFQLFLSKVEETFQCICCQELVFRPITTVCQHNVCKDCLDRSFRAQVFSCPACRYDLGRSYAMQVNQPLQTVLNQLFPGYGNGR
Rin1 Abl inh: inhibitors of Rin1-Abl protein binding, primary screen, biochemical, TR-FRET; inhibition, % at 7.35 µM; hit rate 0.4% among 360,000; AID 588664, 2011; in the data active = inhibition above about 5%, passing the limit was not always enough
Active calls of the source: *; · = no result given.

SMILES	LEDGF integ inh	TCR-CD3 inh	MBD2 inh	UHRF1 MBD2 ctr	Rin1 Abl inh
C[C@@H]1CCCCO[C@@H](CN(C)C(=O)c2ccncc2)[C@@H](C)CN([C@H](C)CO)C(=O)c2cc(N(C)C)ccc2O1	-1	11	1	0	1
Cc1ccc(CCNS(=O)(=O)c2c(C)nc3sccn3c2=O)cc1	9	1	5	23*	-2
O=C(N[C@H](C(=O)N1CCC[C@H]1C(=O)NCCc1ccccc1Cl)C1CCCCC1)c1ccc(Cl)c(Cl)c1	2	-1	1	3	·
CCCn1nc(C(=O)Nc2nc3ccccc3[nH]2)c2ccccc2c1=O	2	0	2	-7	-1
Clc1ccc(-c2ccc(-c3nn4c(-c5ccco5)nnc4s3)o2)cc1	6	12	-2	-2	1
CC[C@@H]1Cc2[nH][nH]c(=O)c2[C@H](c2ccc(Cl)cc2)O1	0	0	-4	-8	·
Cc1nc2cc(C(=O)N3c4ccccc4CC3C)ccc2s1 (stereo not drawn)	-1	2	6	22*	-2
COC(=O)c1ccc(N2CCOCC2)c(NC(=O)Nc2cccc(OC)c2)c1	-5	-4	-4	24*	-4
Cc1ccc(N2CCN(CCCCN3C(=O)C4CCCN4C3=O)CC2)cc1 (stereo not drawn)	-2	5	-1	2	0
CCCCN(C(=O)c1cccc(-c2ccc(OC(C)=O)cc2)c1)c1c(N)n(CCC)c(=O)[nH]c1=O	4	-3	-2	73*	3
COc1ccc(C=O)c(-c2c(-c3ccccc3OC)sc3ccccc23)c1	2	-5	-2	2	·
O=C(Nc1cccc(NC(=O)c2ccccc2Cl)c1)c1ccc(F)cc1	-1	-4	0	27*	2
Cc1ccc(C(=O)O)cc1-c1ccc(/C=C2\SC(=O)N(CC(=O)Nc3ccccc3)C2=O)o1	3	8	6	22*	-2
OCCN1CCN(Cc2cc(Cl)c3cccnc3c2O)CC1	-6	6	-10	-10	0
O=C(O[C@@H]1OC2COC(=O)c3cc(O)c(O)c(O)c3-c3c(cc(O)c(O)c3O)C(=O)O[C@@H]([C@H]1O)[C@@H]2O)c1cc(O)c(O)c(O)c1	·	·	·	·	69*
CC(C)CNS(=O)(=O)c1ccc(Br)cc1N1CCC[C@@H]1CO	-3	-2	-6	0	-1
O=C(COc1ccccc1F)NCc1nc2ccccc2[nH]1	2	-10	11	22*	1
Cc1ccc(NC(=O)CN2C(=O)S/C(=C/c3ccc(-c4cccc(C(=O)O)c4)o3)C2=O)cc1	5	-11	8	23*	0
C[C@H](CO)N1C[C@H](C)[C@@H](CN(C)C(=O)Nc2ccc3c(c2)OCO3)Oc2ccc(NC(=O)Cn3cnnn3)cc2C1=O	0	0	0	3	2
CCOC(=O)N1CCN(C(=O)C[C@H]2C[C@@]3(C(=O)OC)C(=C[C@H](C4CCCC4)O[C@@H]3C)N(Cc3cccc4ccccc34)C2=O)CC1	3	·	-1	0	·
CNC1=C(N(C(C)=O)c2ccc(Br)cc2)C(=O)c2ccccc2C1=O	23*	2	-20	0	-8
Cc1ccc(S(=O)(=O)N2CCN(C(=O)CCC(=O)NCCc3ccc(S(N)(=O)=O)cc3)CC2)c(C)c1	-1	-5	8	44*	3
COc1ccc(/C(C)=N/Nc2ncc(Cl)cc2Cl)c(O)c1	1	1	6	24*	-1
O=C(NCc1ccccc1F)c1ccc(S(=O)(=O)N2CCCCCC2)cc1	-1	2	6	-1	1
O=C(C[C@@H]1C/C=C\CC[C@H](Cc2ccc(F)cc2)C(=O)OC[C@@H](Cc2ccccc2)NC1=O)NCCO	1	-6	8	21*	3
SMILES	LEDGF integ inh	TCR-CD3 inh	MBD2 inh	UHRF1 MBD2 ctr	Rin1 Abl inh
CCc1nnc(NC(=O)c2ccc(COc3ccccc3Cl)o2)s1	-3	-2	-1	28*	1
Cc1cc(NC(=O)CN2C(=O)NC(c3ccccc3)(c3ccc(C)c(C)c3)C2=O)no1 (stereo not drawn)	10	-4	-2	1	-1
N=C1S/C(=C\c2ccco2)C(=O)N1c1nccs1	3	-6	0	-1	-1
CC(C)NC(=O)c1ccc(CSCc2ccccc2Cl)o1	-3	10	1	25*	-1
CS(=O)(=O)N(CC(=O)NC1CCCCCC1)Cc1ccc(Cl)cc1	-3	-5	-1	49*	-3
CCOC(=O)C1CCCN(C2=C(NS(=O)(=O)c3ccc(Br)cc3)C(=O)c3ccccc3C2=O)C1 (stereo not drawn)	22*	3	-1	-2	-6
O=C(Cc1ccccc1)NN1C(=O)C2C(C1=O)C1C=CC2C12CC2 (stereo not drawn)	6	-4	1	24*	-1
O=C(Cn1nc2ccccc2n1)N/N=C/c1cc(Cl)cc([N+](=O)[O-])c1O	-6	56*	1	-10	2
COc1ccc(CCNC(=O)c2cc(S(=O)(=O)N3CCOCC3)ccc2N2CCCC2)cc1OC	0	-2	4	2	0
COc1ccc(CCNCC(=O)Nc2c(C)cc(C)cc2C)cc1OC	0	5	4	21*	-3
O=C(O)c1cccc2c1C(=O)c1ccccc1C2=O	-4	-2	1	2	-2
COc1ccc(CCNC(=O)c2cc(-c3ccc(Cl)c(Cl)c3)oc2C)cc1	5	-4	9	22*	1
COc1ccc(N2C(=O)c3n[nH]c(C)c3C2c2ccccc2)cc1 (stereo not drawn)	1	11	-1	0	·
CCc1nccn1CCC(=O)NC1CCCc2c1cnn2-c1ccc(F)cc1F (stereo not drawn)	0	-2	6	1	1
CCCCn1c(N)c(N(CC(C)C)C(=O)CSc2nnc(C)n2-c2ccccc2)c(=O)[nH]c1=O	-5	4	-2	8	-1
N#CCC(=O)Nc1ccc(C(=O)OCC(=O)Nc2ccccc2-c2ccccc2)cc1	2	7	2	-1	4
CC(=O)c1cc(C#N)c(N2CCOCC2)nc1C	-2	5	0	34*	1
O=C(CCCn1c(=O)[nH]c2ccc(Br)cc2c1=O)NCc1ccc(Cl)cc1	-3	-3	8	0	1
Cc1ccccc1CN1[C@@H](C)[C@H](c2ccccc2)Oc2cccc(NCCc3ccccc3)c2S1(=O)=O	3	5	2	21*	·
COc1ccc(S(=O)(=O)Nc2ccc3c(c2)C(=O)N([C@H](C)CO)C[C@H](C)[C@@H](CN(C)C(=O)Nc2ccc(F)cc2)OCCCC[C@H](C)O3)cc1	-4	-5	-5	2	1
CCOc1ccc2ccccc2c1/C=N/NC(=O)CNC(=O)Cc1ccccc1	-1	0	2	23*	-1
